# The whole screen tested about 1,100 compounds, of which fewer than 10 were called active. Not shown: some 6% with an inconclusive outcome. Calls come from the whole dose curve; as a rule, active = well fitted cell-killing curve with a large enough effect; inconclusive = small, poorly fitted or top-dose-only effect; inactive = flat fitted curve, though single readings scatter. These entries were drawn from the full list.
# Assay: qHTS of Nrf2 Activators: Hit Validation in Cytotox Assay;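 note: compound exposure lasted 24 hours before the ATP readout; 0% is about no effect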
# Conditions: Cell viability counter-screen for Nrf2 activator hits; series mostly up to 46.1 µM; activity change, negative = cytotoxicity: at the top concentration
# Source text: Many diseases have some form of oxidative stress injury and ties to inflammation, causing a host of problems for the patient. The antioxidant response element (ARE) plays an important role in alleviating the harmful effects of oxidative stress. The antioxidant response element (ARE) is a transcriptional regulatory element involved in the activation of genes coding for a number of antioxidant proteins and detoxifying enzymes. These enzymes work in concert to protect tissues from oxidative insults and chemical toxicities in human hepatocytes and immune cells. The protective effects of ARE activation are primarily triggered through Nrf2 (NF-E2-related factor) binding to and activating AREs. It is known that Nrf2 controls the production of over 250 antioxidant and detoxification proteins (Hu et al., 2006), thereby protecting tissues by increasing cellular antioxidant content and suppressing inflammatory signaling pathways. The transcription factor Nrf2 is a central link between oxidative chemicals, such as phenolic antioxidants and electrophilic compounds, and the activation of ARE. Nrf2 levels are constitutively low as a consequence of its interaction with Keap1, which targets its degradation (Zipper and Mulcahy, 2002). Electrophiles react with key cysteine residues in Keap1, releasing Nrf2 and allowing its translocation to the nucleus. Once within the nucleus, Nrf2 complexes with coactivators such as p300, and binds to the AREs to induce gene transcription of cytoprotective enzymes, resulting in the prevention of toxicity. Activation of Nrf2 protects tissues by increasing cellular antioxidant content and suppressing inflammatory signaling pathways. Identifying novel and potent Nrf2 activators by using the AREc32 cell line to detect ARE activation by small molecules will lead to the identification and development of probes to study protective pathways in multiple tissues. These specific probes are essential to study the ARE pathway, and eventually to determine whether this pathway does activate genes that could protect against a host of diseases, including cardiovascular diseases, obesity, diabetes, Alzheimer's, and Parkinson's disease.
# This project's aim is to identify novel and potent Nrf2 activators by using the AREc32 cell line to detect ARE activation by small molecules, which will lead to the identification and development of probes to study the ARE pathway. Cytotoxic compounds are flagged as active, and inactivity is desired in this assay.
# NIH Chemical Genomics Center [NCGC]
# NIH Molecular Libraries Probe Centers Network [MLPCN]
# Assay Submitter (PI): Curtis Klaassen, University of Kansas Medical Center
# Cell viability after compound treatment was measured using a luciferase-coupled ATP quantitation assay (CellTiter-Glo, Promega) in AREc32_fluc cells. The change of intracellular ATP content indicates the number of metabolically competent cells after compound treatment. AREc32_fluc cells were harvested from T225 flask and resuspended in phenol red free OPTI-MEM medium with 5% FBS. Then 5 microL of 200,000 cells/ml resuspended cells was dispensed into each well of white, solid bottom, 1536-well tissue culture-treated plates using a Multidrop Combi dispenser. After overnight culture at 37 degrees C with 5% CO2, a total of 23 nL of compounds at 7 selected concentrations from the cherry pick or positive control (40 uM stock of CDDO-IM and 2 mM of tBHQ) in DMSO was transferred to each well of the assay plate using a pintool (Kalypsys, San Diego, CA), and the plates were further incubated at 37 degrees C with 5% CO2 for 24 hours. After that, 4 microL of CellTilter-GloTM luminescent substrate mix (Promega) was added to each well. The plate was incubated at room temperature for 30 minutes. The plates were measured on a ViewLux plate reader (PerkinElmer) with clear filter.
row,SMILES,"activity change, negative = cytotoxicity"
1,O=C(NCC1CCCO1)c1ccc([N+](=O)[O-])o1 (stereo not given),-12.8% (inactive)
2,COC(=O)C1=C(C)NC(=O)/C1=C\c1ccco1,-7.1% (inactive)
3,COc1ccc(O)c(-c2cc(-c3ccccc3Cl)[nH]n2)c1,-8.44% (inactive)
4,O=C(Nc1ccccc1C(=O)NCCc1ccccc1)c1ccco1,5.2% (inactive)
5,O=c1[nH]c(SCc2cccc([N+](=O)[O-])c2)nc2[nH]ncc12,0.58% (inactive)
6,CS(=O)(=O)c1ccc2nc(NC(=O)CCS(=O)(=O)c3ccccc3)sc2c1,11.9% (inactive)
7,O=C(Nc1ccccc1F)c1cc(-c2ccco2)nc2ccccc12,9.87% (inactive)
8,CC(C)c1ccc(NC(=O)c2sccc2-n2cccc2)cc1,-13.6% (inactive)
9,N#Cc1cccn1-c1nccc(-c2cccs2)n1,6.19% (inactive)
10,O=C1Nc2ccccc2SC1=Cc1ccccc1,1.37% (inactive)
11,Cc1ccc(NC(=O)COCc2cc(-c3cccs3)on2)cc1Cl,5.1% (inactive)
12,Cn1c(/N=C(\N)c2ccccc2)nc2ccccc21,-3.63% (inactive)
13,Clc1ccc(C=Cc2ccccn2)cc1,1.25% (inactive)
14,O=[N+]([O-])c1ccc(NN=Cc2ccco2)nc1,10.9% (inactive)
15,COc1ccc2oc3cc(Cl)ccc3c(=O)c2c1,-1.78% (inactive)
16,O=[N+]([O-])c1ccc(SCc2ccco2)cc1N1CCOCC1,-8.19% (inactive)
17,O=c1nc2c(-c3ccccc3F)n[nH]n2c2ccccc12,-3.43% (inactive)
18,CC(C)C(=O)Nc1nnc(-c2ccco2)s1,6.12% (inactive)

row,SMILES,"activity change, negative = cytotoxicity"
1,COc1ccc(C(C#N)=C2C=CC(=NO)C=C2)cc1,-1.04% (inactive)
2,CCOC(=O)c1sc(NC(=O)c2ccccc2F)c(C(N)=O)c1C,7.14% (inactive)
3,O=C(CSc1ccc(-c2ccco2)nn1)N1CCCCCC1,0.45% (inactive)
4,CC(=O)Nc1cc(-c2ccsc2)cn2c(-c3ccc(F)cc3)cnc12,-5.25% (inactive)
5,O=[N+]([O-])c1ccc(Cl)cc1N/N=C/c1ccncc1,6.03% (inactive)
6,O=C(CSc1ccc(-c2ccco2)nn1)N1CCCC1,3.86% (inactive)
7,COC(=O)c1ccc2nc(-c3ccc(F)cc3)c(CC3CCCCC3)n2c1,-1.86% (inactive)
8,O=[N+]([O-])c1ccc(/C=N/Nc2ccc3ccccc3c2)o1,-19.5% (inactive)
9,O=C(Nc1ccc(F)cc1)c1nsc(Cl)c1Cl,1.43% (inactive)
10,Cc1ccccc1NC(=O)/C(C#N)=C/c1ccsc1,0.178% (inactive)
11,CC(=O)c1cccc(NC(=O)c2cc(Cl)sc2Cl)c1,2.61% (inactive)
12,C/C(=N/NC(=O)CNC(=O)/C=C/c1ccco1)c1ccc(Cl)cc1,-4.27% (inactive)
13,COc1ccc(Cl)cc1NC(=O)C1COc2ccccc2O1 (stereo not given),4.89% (inactive)
14,S=c1[nH]nc(-c2ccncc2)n1/N=C/C=C/c1ccco1,6.05% (inactive)
15,O=C(Nc1cc2nn(-c3ccccc3)nc2cc1Cl)c1ccco1,5.66% (inactive)
16,Cn1c(N/N=C/c2cccs2)cc(=O)n(C)c1=O,1.17% (inactive)
17,CCNc1ccc(-c2nc(-c3ccco3)no2)cc1[N+](=O)[O-],4.03% (inactive)
